Test results from PubChem BioAssay (EPA / NIEHS).
Values joined by “and” are separate entries in the source; they are usually repeats but may differ in a detail not shown here. Identical values can stand only once. Records with an inconclusive call do not appear. The source holds several records for some structures; these can differ, active in one and inactive in another. Active and inactive are the calls of the source. Rule for the calls, unless noted: active = hit-call score of the fitted dose curve at least 0.9, where 1 is the maximum; inconclusive = response in the unintended direction; inactive = score below 0.9.

What follows are compounds tested against Estrogen receptor (Homo sapiens) (UniProt P03372) (assay: OT_ERa_GFPERaERE_0480: Odyssey Thera (OT) 8-hour HeLa Transcription Induction Assay for Estrogen Receptor (AID 2283381; active = hit-call score of the fitted dose curve at least 0.9, where 1 is the maximum; inactive = score below 0.9)).
Estrogen receptor (Homo sapiens), sequence (P03372 whole entry, looked up): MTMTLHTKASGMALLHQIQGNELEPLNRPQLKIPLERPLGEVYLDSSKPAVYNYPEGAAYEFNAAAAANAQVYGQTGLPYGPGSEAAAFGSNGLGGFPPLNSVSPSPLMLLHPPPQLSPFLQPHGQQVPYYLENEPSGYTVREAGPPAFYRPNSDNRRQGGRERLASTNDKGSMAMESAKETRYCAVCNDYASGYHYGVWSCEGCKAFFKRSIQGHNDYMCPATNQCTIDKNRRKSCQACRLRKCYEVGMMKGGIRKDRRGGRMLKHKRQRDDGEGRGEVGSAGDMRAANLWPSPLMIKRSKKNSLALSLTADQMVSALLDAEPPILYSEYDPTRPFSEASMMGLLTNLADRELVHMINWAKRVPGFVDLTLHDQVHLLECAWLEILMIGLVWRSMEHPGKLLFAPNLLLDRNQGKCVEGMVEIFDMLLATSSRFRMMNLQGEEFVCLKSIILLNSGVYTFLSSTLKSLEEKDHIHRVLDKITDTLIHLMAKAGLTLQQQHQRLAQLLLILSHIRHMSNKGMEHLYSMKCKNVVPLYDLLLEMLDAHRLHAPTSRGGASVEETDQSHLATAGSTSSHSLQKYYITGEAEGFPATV
Procedure, shortened: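 Fluorescence microscopy with high-content image analysis measures ERE-driven GFP induction in HeLa cells at 8 h post-dose. Increases fitted against DMSO baseline.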
`CCc1nc(N)nc(N)c1-c1ccc(Cl)cc1` was tested, and the outcome was “inactive”. With `O=Cc1ccccc1C=O` the outcome was “inactive”. For `Nc1nc(=S)c2[nH]cnc2[nH]1`, the outcome was “inactive”. With `O=C(O)CN(CC(=O)O)CC(=O)O` the outcome was “inactive”. In the case of `CN(C)C(=O)NC1(c2ccccc2)CCN(CCC[C@]2(c3ccc(Cl)c(Cl)c3)CCCN(C(=O)c3ccccc3)C2)CC1`, the outcome is reported as “inactive”. `COc1ccc(OC(F)(F)F)cc1CN[C@H]1CCCN[C@H]1c1ccccc1` was tested, and the AC50 was 85.4 µM (active). In the case of `CCCCCCCCCCCCCCOS(=O)(=O)O`, the AC50 is reported as 92.3 µM (active). In the case of `CSc1ccc(Oc2ccc(S(N)(=O)=O)cc2CN(C)C)cc1C`, the outcome is reported as “inactive”. `CC(C)OC(=O)C(C)(C)Oc1ccc(C(=O)c2ccc(Cl)cc2)cc1` was tested, and the outcome was “inactive”. For `Cc1ccc(-c2cc(C(F)(F)F)nn2-c2ccc(S(N)(=O)=O)cc2)cc1`, the outcome was “inactive”. For `O=C(N[C@@H](c1ccccc1)[C@@H]1CCCCN1)c1cccc(C(F)(F)F)c1Cl`, the outcome was “inactive”. In the case of `CCC(C)N(C)C(=O)c1cc2ccccc2c(-c2ccccc2Cl)n1` (stereo not drawn), the outcome is reported as “inactive”. For `NC(=Nc1ccccc1)Nc1ccccc1`, the outcome was “inactive”.

These compounds were tested against Estrogen receptor (Homo sapiens) (UniProt P03372) (assay: OT_ERa_GFPERaERE_0120: Odyssey Thera (OT) 2-hour HeLa Transcription Induction Assay for Estrogen Receptor (AID 2283382)).
Procedure, shortened: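 Fluorescence-microscopy images of the GFP-ERα/ERE reporter, scored by high-content image algorithms, give the readout. HeLa exposure lasted 2 h, and only signal increase over DMSO was fitted.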
`CCc1nc(N)nc(N)c1-c1ccc(Cl)cc1` was tested, and the outcome was “inactive”. `O=Cc1ccccc1C=O` was tested, and the outcome was “inactive”. `Nc1nc(=S)c2[nH]cnc2[nH]1` was tested, and the outcome was “inactive”. For `O=C(O)CN(CC(=O)O)CC(=O)O`, the outcome was “inactive”. In the case of `CN(C)C(=O)NC1(c2ccccc2)CCN(CCC[C@]2(c3ccc(Cl)c(Cl)c3)CCCN(C(=O)c3ccccc3)C2)CC1`, the outcome is reported as “inactive”. In the case of `COc1ccc(OC(F)(F)F)cc1CN[C@H]1CCCN[C@H]1c1ccccc1`, the AC50 is reported as 75.7 µM (active). For `CCCCCCCCCCCCCCOS(=O)(=O)O`, the outcome was “inactive”. `CSc1ccc(Oc2ccc(S(N)(=O)=O)cc2CN(C)C)cc1C` was tested, and the outcome was “inactive”. With `CC(C)OC(=O)C(C)(C)Oc1ccc(C(=O)c2ccc(Cl)cc2)cc1` the outcome was “inactive”. With `Cc1ccc(-c2cc(C(F)(F)F)nn2-c2ccc(S(N)(=O)=O)cc2)cc1` the outcome was “inactive”. `O=C(N[C@@H](c1ccccc1)[C@@H]1CCCCN1)c1cccc(C(F)(F)F)c1Cl` was tested, and the outcome was “inactive”. With `CCC(C)N(C)C(=O)c1cc2ccccc2c(-c2ccccc2Cl)n1` (stereo not drawn) the outcome was “inactive”. In the case of `NC(=Nc1ccccc1)Nc1ccccc1`, the outcome is reported as “inactive”.

Each compound was assayed against Bile acid receptor (Homo sapiens) (UniProt Q96RI1) (assay: OT_FXR_FXRSRC1_0480: Odyssey Thera (OT) 8-hour HEK293T Protein-Complementation Assay for Farnesoid X receptor/SRC-1 Co-activator (AID 2283383)).
Bile acid receptor (Homo sapiens), sequence (Q96RI1 whole entry, looked up, the tested form may be a part): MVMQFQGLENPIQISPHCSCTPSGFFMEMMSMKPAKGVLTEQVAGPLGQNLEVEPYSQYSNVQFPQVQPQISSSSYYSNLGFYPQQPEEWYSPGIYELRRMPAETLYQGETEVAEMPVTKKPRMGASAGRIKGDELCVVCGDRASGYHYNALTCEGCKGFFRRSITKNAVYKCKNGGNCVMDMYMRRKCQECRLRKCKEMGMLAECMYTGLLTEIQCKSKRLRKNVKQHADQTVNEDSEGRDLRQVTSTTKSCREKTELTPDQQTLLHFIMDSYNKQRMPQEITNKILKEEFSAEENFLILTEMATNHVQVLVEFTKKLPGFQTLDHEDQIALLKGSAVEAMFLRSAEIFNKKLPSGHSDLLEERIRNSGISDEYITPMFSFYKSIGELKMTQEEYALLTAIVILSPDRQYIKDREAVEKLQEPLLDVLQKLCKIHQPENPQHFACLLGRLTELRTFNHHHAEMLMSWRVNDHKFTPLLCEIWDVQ
Procedure, shortened: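 Binding of FXR to coactivator SRC-1 was read as fluorescence from a reconstituted split reporter in HEK293T cells, 8 h after chemical addition. Only increases in signal versus DMSO were fit.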
With `CCc1nc(N)nc(N)c1-c1ccc(Cl)cc1` the outcome was “inactive”. For `Cn1cnc2c1c(=O)[nH]c(=O)n2C`, the outcome was “inactive”. `Cc1cc(Cc2ccc(N)c(C)c2)ccc1N` was tested, and the AC50 was 50 µM (active). `O=C(O)CN(CC(=O)O)CC(=O)O` was tested, and the outcome was “inactive”. In the case of `CCCCC(CC)COP(=O)(OCC(CC)CCCC)OCC(CC)CCCC` (stereo not drawn), the AC50 is reported as 15.6 µM (active). `CN(C)C(=O)NC1(c2ccccc2)CCN(CCC[C@]2(c3ccc(Cl)c(Cl)c3)CCCN(C(=O)c3ccccc3)C2)CC1` was tested, and the AC50 was 15.9 µM (active). For `CN(C)C(=O)NC1(c2ccccc2)CCN(CC[C@@]2(c3ccc(F)c(F)c3)CN(C(=O)c3ccccc3)CCO2)CC1`, the outcome was “inactive”. In the case of `COc1ccc(OC(F)(F)F)cc1CN[C@H]1CCCN[C@H]1c1ccccc1`, the AC50 is reported as 11.3 µM (active). With `CSc1ccc(Oc2ccc(S(N)(=O)=O)cc2CN(C)C)cc1C` the outcome was “inactive”. `CC(C)OC(=O)C(C)(C)Oc1ccc(C(=O)c2ccc(Cl)cc2)cc1` was tested, and the AC50 was 12.8 µM (active). For `S=c1[nH]c2ccccc2s1`, the outcome was “inactive”. In the case of `CC(COCC(C)OC(=O)c1ccccc1)OC(=O)c1ccccc1` (stereo not drawn), the AC50 is reported as 19.4 µM (active). `Cc1cc(SC2=C(O)C[C@@](CCc3ccc(N)cc3)(C(C)C)OC2=O)c(C(C)(C)C)cc1CO` was tested, and the outcome was “inactive”. With `O=C(N[C@@H](c1ccccc1)[C@@H]1CCCCN1)c1cccc(C(F)(F)F)c1Cl` the AC50 was 31.6 µM (active). In the case of `NC(=Nc1ccccc1)Nc1ccccc1`, the outcome is reported as “inactive”.

What follows are compounds tested against Bile acid receptor (Homo sapiens) (UniProt Q96RI1) (assay: OT_FXR_FXRSRC1_1440: Odyssey Thera (OT) 24-hour HEK293T Protein-Complementation Assay for Farnesoid X receptor/SRC-1 Co-activator (AID 2283384)).
Procedure, shortened: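 Protein-fragment complementation: FXR and SRC-1 fused to reporter fragments that reassemble on interaction, read by fluorescence intensity. Human HEK293T cells measured 24 h post-dose; positive-direction fit versus DMSO.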
With `CCc1nc(N)nc(N)c1-c1ccc(Cl)cc1` the outcome was “inactive”. With `Cn1cnc2c1c(=O)[nH]c(=O)n2C` the outcome was “inactive”. For `Cc1cc(Cc2ccc(N)c(C)c2)ccc1N`, the AC50 was 66.7 µM (active). `CCCCC(CC)COP(=O)(OCC(CC)CCCC)OCC(CC)CCCC` (stereo not drawn) was tested, and the AC50 was 67.1 µM (active). `CN(C)C(=O)NC1(c2ccccc2)CCN(CCC[C@]2(c3ccc(Cl)c(Cl)c3)CCCN(C(=O)c3ccccc3)C2)CC1` was tested, and the outcome was “inactive”. For `CN(C)C(=O)NC1(c2ccccc2)CCN(CC[C@@]2(c3ccc(F)c(F)c3)CN(C(=O)c3ccccc3)CCO2)CC1`, the outcome was “inactive”. In the case of `CSc1ccc(Oc2ccc(S(N)(=O)=O)cc2CN(C)C)cc1C`, the AC50 is reported as 26.5 µM (active). In the case of `CC(C)OC(=O)C(C)(C)Oc1ccc(C(=O)c2ccc(Cl)cc2)cc1`, the AC50 is reported as 7.72 µM (active). `S=c1[nH]c2ccccc2s1` was tested, and the outcome was “inactive”. In the case of `CC(COCC(C)OC(=O)c1ccccc1)OC(=O)c1ccccc1` (stereo not drawn), the outcome is reported as “inactive”. `Cc1cc(SC2=C(O)C[C@@](CCc3ccc(N)cc3)(C(C)C)OC2=O)c(C(C)(C)C)cc1CO` was tested, and the outcome was “inactive”. With `O=C(N[C@@H](c1ccccc1)[C@@H]1CCCCN1)c1cccc(C(F)(F)F)c1Cl` the AC50 was 11.4 µM (active). For `NC(=Nc1ccccc1)Nc1ccccc1`, the outcome was “inactive”.

These compounds were tested against Retinoic acid receptor RXR-alpha (Homo sapiens) (UniProt P19793) (assay: OT_NURR1_NURR1RXRa_0480: Odyssey Thera (OT) 8-hour HEK293T Protein Complementation Assay for Nurr1/retinoid X receptor (RXR) (AID 2283385)).
Retinoic acid receptor RXR-alpha (Homo sapiens), sequence (P19793 whole entry, looked up, the tested form may be a part): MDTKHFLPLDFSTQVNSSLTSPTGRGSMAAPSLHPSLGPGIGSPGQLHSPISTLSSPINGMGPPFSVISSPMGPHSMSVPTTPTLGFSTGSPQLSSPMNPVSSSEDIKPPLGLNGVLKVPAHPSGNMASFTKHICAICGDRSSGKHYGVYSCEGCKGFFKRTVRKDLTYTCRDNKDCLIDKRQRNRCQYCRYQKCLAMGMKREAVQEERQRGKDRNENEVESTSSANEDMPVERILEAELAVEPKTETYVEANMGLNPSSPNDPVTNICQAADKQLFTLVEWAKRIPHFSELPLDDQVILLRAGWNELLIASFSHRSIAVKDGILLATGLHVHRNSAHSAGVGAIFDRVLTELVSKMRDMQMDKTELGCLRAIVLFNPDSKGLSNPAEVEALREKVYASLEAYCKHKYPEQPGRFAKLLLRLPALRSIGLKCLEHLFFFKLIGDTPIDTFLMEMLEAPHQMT
Procedure, shortened: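 Interaction of Nurr1 with RXRα read as reconstituted reporter fluorescence in a HEK293T fragment-complementation system, 8 h post-treatment; increase over DMSO baseline analysed.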
In the case of `COC(=O)[C@H]1[C@H]2C[C@@H]3c4[nH]c5cc(OC)ccc5c4CCN3C[C@H]2C[C@@H](OC(=O)c2cc(OC)c(OC)c(OC)c2)[C@@H]1OC`, the AC50 is reported as 16.6 µM (active) and 22.4 µM (active). In the case of `CCc1nc(N)nc(N)c1-c1ccc(Cl)cc1`, the outcome is reported as “inactive”. With `O=C1NC(=O)C(c2ccccc2)(c2ccccc2)N1` the outcome was “inactive”. `Cn1cnc2c1c(=O)[nH]c(=O)n2C` was tested, and the outcome was “inactive”. `Nc1nc(=S)c2[nH]cnc2[nH]1` was tested, and the outcome was “inactive”. In the case of `Cc1cc(Cc2ccc(N)c(C)c2)ccc1N`, the outcome is reported as “inactive”. `O=C(O)CN(CC(=O)O)CC(=O)O` was tested, and the outcome was “inactive”. With `CCCCC(CC)COP(=O)(OCC(CC)CCCC)OCC(CC)CCCC` (stereo not drawn) the outcome was “inactive”. With `CC(=O)[C@@]1(O)CC[C@H]2[C@@H]3CCC4=CC(=O)CC[C@]4(C)[C@H]3CC[C@@]21C` the outcome was “inactive”. With `CN(C)C(=O)NC1(c2ccccc2)CCN(CCC[C@]2(c3ccc(Cl)c(Cl)c3)CCCN(C(=O)c3ccccc3)C2)CC1` the AC50 was 19.3 µM (active) and the outcome was “inactive”. `CN(C)C(=O)NC1(c2ccccc2)CCN(CC[C@@]2(c3ccc(F)c(F)c3)CN(C(=O)c3ccccc3)CCO2)CC1` was tested, and the outcome was “inactive”. For `CC(C)NCC(O)c1ccc(O)c(O)c1` (stereo not drawn), the AC50 was 0.03 µM (active). For `CCCCCCCCCCCCCCOS(=O)(=O)O`, the AC50 was 79.4 µM (active) and the outcome was “inactive”. In the case of `CSc1ccc(Oc2ccc(S(N)(=O)=O)cc2CN(C)C)cc1C`, the AC50 is reported as 50 µM (active) and the outcome is reported as “inactive”. For `O=C1OC(c2ccc(O)cc2)(c2ccc(O)cc2)c2ccccc21`, the outcome was “inactive”. For `CCN(CC)CCOc1ccc(C(=C(Cl)c2ccccc2)c2ccccc2)cc1`, the AC50 was 9.55 µM (active). With `CC(C)OC(=O)C(C)(C)Oc1ccc(C(=O)c2ccc(Cl)cc2)cc1` the outcome was “inactive”. In the case of `CC(COCC(C)OC(=O)c1ccccc1)OC(=O)c1ccccc1` (stereo not drawn), the outcome is reported as “inactive”. In the case of `Cc1cc(SC2=C(O)C[C@@](CCc3ccc(N)cc3)(C(C)C)OC2=O)c(C(C)(C)C)cc1CO`, the outcome is reported as “inactive”. For `CCC(C)N(C)C(=O)c1cc2ccccc2c(-c2ccccc2Cl)n1` (stereo not drawn), the outcome was “inactive”. `NC(=Nc1ccccc1)Nc1ccccc1` was tested, and the AC50 was 5.14 µM (active) and 12.2 µM (active).
